Experimental data taken from ChEMBL document CHEMBL3988442, “University of Dundee, Small-Polar-MMV Screening Library” (2021).
In all, about 48,000 compounds went through this assay and about 13,000 (27%) showed an effect of 50% or more. This is one part of the list.

These compounds were tested on Wolbachia pipientis (assay: Anti-Wolbachia Cell-Based Screen). Settings: 5 µM.
Assay type: functional
Set-up: scale not given: in the data most compounds retested in dose-response had high values

SMILES	Percent Effect [%]
COC(=O)C(NC(=O)CCOC(C)C)c1cc(F)ccc1F (stereo not drawn)	85.02
COc1ccc(Cn2c(C3CCNCC3)cc3cccnc32)cc1.Cl	109.4
Cc1cc(C(F)(F)F)nc(CNC(=O)CCCN2CCCCC2)n1	-0.7363
COc1ccc(CN(CC2CCCO2)C(=O)CN2CCOC2=O)cc1 (stereo not drawn)	10.27
Cc1cnn(-c2cncc(C(N)=O)c2)c1	-7.115
CC(C)C(=O)NCC(=O)N(C)C1CCCN(CCc2ccccc2)C1 (stereo not drawn)	-4.152
O=C(c1cc(-n2cccn2)ccn1)N1CCOc2ncccc21	-22.54
Cc1nc(CN(CCc2ccccc2)C2CCN(C)CC2)no1	-15.44
Cc1ccc(S(=O)(=O)NC(=O)C2(c3ccc(F)cc3)CCC2)c(C)c1	80.83
CN(Cc1ccco1)C(=O)CN1CCOC(Cn2cncn2)C1 (stereo not drawn)	96.26
COc1cc(C(=O)N(C)C(C)Cc2cc(C)ccn2)ccn1 (stereo not drawn)	-2.709
O=S(=O)(NCCN1CCOCC1)c1cncc(Cl)c1	-2.689
O=C(NCc1ccncc1)c1nc2c(o1)CN(C(=O)c1cccnc1)C2.O=C(O)C(F)(F)F.O=C(O)C(F)(F)F	0.8995
O=C(NC1CCC1)C1CCC2(CN(C(=O)c3ccco3)C2)O1 (stereo not drawn)	-15.31
Cc1ccc2cc(C(=O)N3CCCN(C)CC3)ccc2n1	16.24
Cn1cccc(NC(=O)N2CCC(COCc3ccccc3)C2)c1=O (stereo not drawn)	7.256
NCCC(=O)N1CCC2(CC1)CN(C(=O)Cc1cccc(Cl)c1)CCO2	105.1
Cn1nccc1-c1ccc2nc(C3CCN(CC4CC4)CC3)nn2c1.O=C(O)C(F)(F)F.O=C(O)C(F)(F)F	97.48
COc1cc(CN2CCC(NC(=O)c3cccn3C)C2)cc(OC)c1 (stereo not drawn)	-4.957
CN(CC1(CO)CCOCC1)[C@@H]1c2ccccc2C2(CCNCC2)[C@H]1O	1.582
CN(C)C(C(=O)N1CCN(CCn2cccc2)CC1)c1cccc(F)c1 (stereo not drawn)	-3.926
O=C(O)C(F)(F)F.O=C(O)C(F)(F)F.c1ccc(CN2CCC3(CC2)CN(c2ccccn2)CCO3)nc1	2.249

SMILES	Percent Effect [%]
Cc1cc(C)n(CC2CN(CC3CCCC3)CCO2)n1 (stereo not drawn)	115
N#Cc1cccc(N2CCCC3(CCC(=O)N(C4CCCC4)C3)C2)n1 (stereo not drawn)	106.1
Cc1cc(C(F)(F)F)nc(N2CCN(Cc3nccn3C)CC2)n1	-22.48
OCc1ccc(N2CCN(c3ncccn3)CC2)c(F)c1	10.85
CCN1Cc2ccccc2CC2(CCN(CC3CCC3)CC2)C1=O	112.5
O=C(c1cccnc1)N1CCN(c2ccc(-n3cccc3)nn2)CC1	-8.085
CC(C)C(=O)N1CCC([C@@H]2C[C@H](C(F)F)n3ncnc3N2)CC1	105.2
CC(=O)N1CCCN(C(=O)NCCCc2cn[nH]c2C)CC1	5.241
Cc1cccc(CC(=O)N2CCCCC2CN)c1.Cl (stereo not drawn)	-0.4794
COc1ccc(OC)c(C2CCN(C(=O)[C@H]3CC[C@@H](O)CC3)C2)c1 (stereo partly drawn)	4.796
CC(c1ccccn1)N(C)Cc1ccc(-n2cncn2)cc1 (stereo not drawn)	115.2
O=C(CN1CCOC1=O)N1CCc2nnc(-c3ccccc3)n2CC1	3.396
CCn1cnnc1C1CCN(C(=O)c2ccc(OC(C)C)nc2)CC1	106.8
Cc1ccc2c(c1)OCCCC2NCc1nccn1Cc1ccccc1 (stereo not drawn)	-22
Cc1nc(NC(=O)N2CCCC(C(C)(C)O)C2)nn1C (stereo not drawn)	7.598
CC(C)(NS(C)(=O)=O)c1nc(-c2ccncc2)no1	92.68
Cc1noc([C@@H]2C[C@H](NC(=O)NC3CCCCC3)CN2C)n1	-10.92
Cn1ccnc1CN1CCC2(CC1)CCN(c1ccccc1)C2=O.O=C(O)C(F)(F)F	113.1
CCOc1cccc(NCc2cnc(N3CCN(C)CC3)nc2)n1	6.944
COC(=O)c1cccc(NC(=O)CN2CCN(S(C)(=O)=O)CC2)c1	0.7545
CCOC(=O)C1CCCN(c2ccc(-c3nc(C)no3)cn2)C1 (stereo not drawn)	-3.256
CS(=O)(=O)N1CCN(C(=O)Cn2ccc3c(Cl)cccc32)CC1	10.52

SMILES	Percent Effect [%]
CCc1nnc2n1CCN(C(=O)Cc1csc(-c3ccco3)n1)C2	-5.069
CN(C)C(=O)[C@H]1C[C@@H]2CCN(C3CCOCC3)C[C@H]2O1	-14.13
Cc1cc(C)n(CCCN(C)C(=O)C2COc3ccccc3C2)n1 (stereo not drawn)	-47.38
O=C(NCc1csc(Cc2ccccc2)n1)C1NCCc2[nH]cnc21 (stereo not drawn)	-10.41
COc1cccc(CN2CCCC(c3nn(C)c4nccnc34)C2)c1.Cl (stereo not drawn)	110.8
Cc1ccccc1N1CCN(C(=O)c2cscn2)C(C)C1 (stereo not drawn)	6.365
COCCN(Cc1sccc1C)C(=O)C1CCCN(C(N)=O)C1 (stereo not drawn)	10.64
CN(C)CC1CN(Cc2csc(C3CCCC3)n2)CCO1 (stereo not drawn)	6.428
Cc1noc(C)c1CN(C)Cc1csc(-c2ncccn2)n1	0.1209
COCc1nn(Cc2ccc(Br)s2)c(=O)o1	93.51
CN1C(=O)CCc2cc(NC(=O)C3CC3)ccc21	-10.85
CNCC(=O)N1CCCC1c1n[nH]cc1-c1ccccc1F.Cl (stereo not drawn)	165.9
Cc1ccccc1Oc1ncccc1CNC1CCC1	-4.424
Cl.Cl.Cn1cc(C(=O)NCc2cncc3c2CCN(c2ccccn2)C3)cn1	91.67
Cc1cccc(S(=O)(=O)NCC(C)(C)CC(C)O)c1C#N (stereo not drawn)	-19.79
Cc1ccc(CN2CCN(CC(=O)N(C)C)[C@@H]3CS(=O)(=O)C[C@@H]32)cc1C	8.037
CN(C)S(=O)(=O)N1CCN(CC2CCOc3ccccc3C2)CC1 (stereo not drawn)	-1.148
CC(C)N(CC(N)=O)Cc1csc(Cc2ccccc2)n1	-4.617
CCC[C@H]1CN(CCS(C)(=O)=O)C[C@@H]1NC(=O)Cn1cc(C)cn1	-15.47
CCN1CCN(C2CCN(Cc3nnc(C(C)(C)C)o3)CC2)C1=O	-3.577
Cc1ccc2oc(=O)n(CCC(=O)N3CCC4(CN(C)C(=O)O4)C3)c2c1 (stereo not drawn)	2.838
Cc1nc(C)n(CC2CN(CCOc3ccccc3F)CCO2)n1 (stereo not drawn)	5.326

SMILES	Percent Effect [%]
O=C(Cn1ccnc1)N1C[C@@H]2CC[C@H](Oc3ccccc3)[C@@H]2C1	-14.9
CC(C)Oc1cccc(C(=O)C2CCCN(C(=O)c3ccoc3)C2)c1 (stereo not drawn)	9.263
COCCNC(=O)NCc1ccc(OC(C)C)c(F)c1	2.22
COc1ccc(S(=O)(=O)NCc2cccnc2N(C)C)cc1F	-8.756
COc1ccc(CN(C)C2CCN(S(C)(=O)=O)CC2)c2cccnc12	1.454
CCC(C)NC(=O)Cn1ccc2sc(C)cc2c1=O (stereo not drawn)	106.2
CCc1ncc(CN2CCc3nc4sc(C)cc4c(=O)n3CC2)cn1	98.79
Cc1ccccc1CN1CC[C@H](c2nnc(-c3cncn3C)o2)C1	0.6101
Cc1cccc(S(=O)(=O)N2Cc3nccn3CC(CN(C)C)C2)c1 (stereo not drawn)	117.9
O=C(Cc1ccsc1)N1CCn2cc(Cn3cncn3)nc2C1	4.087
COC1CCN(C(=O)Cc2csc(-c3ncccn3)n2)CC1	-12.9
CC(C)C(=O)NC1CCCN(C(=O)c2cc(Cl)ccc2O)C1 (stereo not drawn)	122.5
Cc1noc(C)c1CCCNC(=O)C1CCN(C(=O)C2CCC2)CC1	9.148
CS(=O)(=O)N1CCCC(c2nc(-c3ccccc3)c[nH]2)C1 (stereo not drawn)	-2.942
Cc1ncsc1-c1nnc(C2CCN(Cc3ccccc3)CC2)o1	104.4
Cc1oc(C(=O)O)cc1S(=O)(=O)Nc1ccc(Cl)cc1F	103.2
CNC(=O)c1cccc(CC2COCCN(Cc3ccc(C)o3)C2)n1 (stereo not drawn)	193.8
C=C(C)Cn1nnc(C2(NC(=O)c3ccccc3)CCCC2)n1	-0.5972
O=C1C(N2CCN(c3ccccc3Cl)CC2)CCN1C1CCOCC1 (stereo not drawn)	-17.41
COc1ccccc1C(=O)N1CCCC1c1nncn1CC(C)C (stereo not drawn)	2.233
CNCC(=O)N1CCCC1c1nc(C(C)C)no1 (stereo not drawn)	10.93
Cc1oc(-c2ccc(F)cc2)nc1CN1CCOCS1(=O)=O	1.059

SMILES	Percent Effect [%]
O=C(O)C(F)(F)F.O=C(O)C(F)(F)F.O=C1[C@@H]2CCN(C3CCOCC3)C[C@@H]2OCCN1Cc1cccnc1	1.497
O=C1NCCN(C(=O)CN2CCOC2=O)C1c1cccc(F)c1 (stereo not drawn)	1.4
CC(=O)N1N=C(c2cccs2)OC1C(=O)Nc1ccc(C(C)C)cc1 (stereo not drawn)	90.69
Cc1noc(C)c1CN(C)C(=O)c1nc(N2CCCC2)ncc1Cl	-6.035
Cc1cc(C2CCCN2C(=O)CN2CCc3ccccc32)on1 (stereo not drawn)	-2.751
Clc1cc(Cl)cc(OCCN2CCC(n3cncn3)CC2)c1	103.8
Cc1cnc2n(c1=O)C(CC(=O)NCc1cccs1)CS2 (stereo not drawn)	81.1
COCCCNC(=O)c1cc(-c2cnc(N(C)C)nc2)cn1CC1CC1.O=C(O)C(F)(F)F	117.6
O=C(COC1CCCC1)N1CCCN(c2ncccn2)CC1	-14.8
CC1(c2[nH]ncc2C(N)=O)CCN(c2ncccn2)CC1	105.4
CC(C)COC(C)C(=O)N1CCCCC1 (stereo not drawn)	22.01
Cc1ccc(-c2ncc(CN3CCN(S(N)(=O)=O)CC3)s2)o1	2.671
CCCNc1ncc(C2CC(=O)NCc3nc4ccccn4c32)cn1 (stereo not drawn)	19.88
CC(C)S(=O)(=O)NCC1CCCN(C(=O)c2cccnc2)C1 (stereo not drawn)	-9.569
Cc1ncnc2c1CCN(C(=O)c1cccc(F)c1)CC2	-5.781
NC(=O)c1c(SCCN2CCCCC2)sc2c(O)cc(=O)[nH]c12	88.72
Cc1cccc(CN2C[C@@H]3CN(C(=O)c4conc4C)C[C@@H]3C2=O)c1	2.313
CCCNC(=O)C1CCN(CC2(O)CCC(C)CC2)CC1 (stereo not drawn)	-9.033
CSCCC(=O)N1CCCN(c2ccccc2C)CC1	-1.705
NC(=O)c1cncc(N2CCN(Cc3cccc4nsnc34)CC2)n1	-24.77
